# From article PMC4552634, “A New Set of Chemical Starting Points with Plasmodium falciparum Transmission-Blocking Potential for Antimalarial Drug Discovery” (PLoS ONE, 2015)
# Screen size: about 13,000 compounds; about 3,200 (25%) showed an effect of 50% or more. The list shows a part of the results.
# System: P. falciparum stage V gametocytes
# Set-up: BacTiter-Glo ATP luminescence viability of purified stage V gametocytes in 384-well plates, per cent inhibition versus DMSO
# Settings: 48 h, 5 µM; inhibitor
row,Structure (SMILES),% Inhibition [%]
1,COc1ccc(CNC2CCN(C)CC2)cc1-c1ccc(S(=O)(=O)NC2CCC2)s1 [TCMDC-132254],75.62
2,Cn1cccc1CCNCc1ccc(-c2cccc(-c3nc4ccccc4[nH]3)c2)cc1.O=C(O)C(F)(F)F [TCMDC-132543],2.509
3,Oc1ccc(CCNc2nc(NCc3ccccc3Oc3ccc(C(F)(F)F)cc3)nc(N3CCNCC3)n2)cc1 [TCMDC-134133],-9.208
4,COc1cc2nc(N3CCC(CNC(=O)c4ccc(-c5ccc(-c6noc(C)n6)cc5)cc4)CC3)nc(N)c2cc1OC [TCMDC-138754],115
5,CC(C)(C)C(C)(C)Cc1ccc(O)c(CN2CCN(c3ccccc3)CC2)c1 [TCMDC-125678],-31.97
6,CN/C(=C\[N+](=O)[O-])NCCSCc1cc(C)c(CN(C)C)s1 [TCMDC-131256],8.916
7,FC(F)(F)c1ccc2[nH]c(-c3ccc(-c4ccc(CNCc5cnn(-c6ccccc6)n5)cc4)s3)nc2c1.O=C(O)C(F)(F)F [TCMDC-132975],-22.66
8,Cc1ccc(/C=C/C(=O)N2CCC(CCN3CCC(c4c[nH]c5ccccc45)CC3)CC2)cc1C [TCMDC-139762],46.51
9,CC(Oc1c(C2CCN(CCCCNC(=O)c3ccc(-c4ccc(Cl)cc4)cc3)CC2)ccc2c1CCCC2)C(N)=O (stereo not drawn) [TCMDC-134653],65.96
10,O=C(Nc1cccc(-c2cccc(F)c2)c1)C1CCN(Cc2ccc(O)cc2)CC1 [TCMDC-124688],48.55
11,CC(C)CCN1CCCN(Cc2ccc(C(=O)Nc3ccc(F)c(F)c3)cc2)CC1 [TCMDC-136391],89.43
12,COc1cccc(C(=O)N2CCOC(CCN3CCC(c4ccccc4)CC3)(c3ccc(Cl)c(Cl)c3)C2)c1 (stereo not drawn) [TCMDC-135336],-36.5
13,CN1CCC(C(=O)N(Cc2ccc(-c3ccc(CNCCc4ccc(S(C)(=O)=O)cc4)cn3)cc2)Cc2ccc3c(c2)OCO3)CC1 [TCMDC-141505],98.95
14,Fc1ccc2[nH]c(-c3cccc(-c4cccc(CNCC5CCCO5)c4)c3)nc2c1.O=C(O)C(F)(F)F (stereo not drawn) [TCMDC-133091],-32.27
15,COc1ccc2nccc([C@@H](O)CN3CCC(NC(=O)COc4nc(SCc5ccc(F)cc5)nc5c4CCC5)CC3)c2c1 [TCMDC-141132],-0.4192
16,CC[C@H](C)CNC(=O)c1cccc(-c2cccc(CNCC3CNCCCO3)c2)n1 (stereo partly drawn) [TCMDC-134217],48.98
17,COc1cccc2cc(C(=O)N[C@@H](CC(C)C)C(=O)N[C@H](C=NNC(=O)OC(C)(C)C)CC(C)C)oc12 [TCMDC-136062],12.96
18,CN(C)CCOc1ccc(-c2cc(-c3ccnc(N)n3)c(-c3ccc(Cl)c(O)c3)o2)cc1 [TCMDC-141338],-4.532
19,O=C(NC1CCC(CN2CCC(c3c[nH]c4ccccc34)CC2)CC1)c1cc(-c2ccccc2Cl)oc1C(F)(F)F (stereo not drawn) [TCMDC-140358],4.446
20,COc1ccc(Nc2nc(NCc3cccnc3)cc(-c3ccc(OC)cc3)n2)cc1 [TCMDC-133467],9.957
21,CN1CCN(c2ccc(-c3cccc(NC(=O)c4cccc(Cl)c4)c3)nn2)CC1 [TCMDC-125348],20.42
22,O=C(/C=C/c1ccsc1)NC1CCC(CN2CCC(c3c[nH]c4ccccc34)CC2)CC1 (stereo not drawn) [TCMDC-140294],-21.49
23,Nc1nc(N)c2c(Oc3ccc(Cl)c(Cl)c3)cccc2n1 [TCMDC-137740],-61.22
24,CC(C)NCc1ccc(-c2ccc(NS(=O)(=O)c3cccc4cccnc34)cc2)cc1 [TCMDC-136476],32.43
25,Cc1cccc2nc(-c3ccc(-c4cccc(CN5CC(C)OC(C)C5)c4)s3)[nH]c12.O=C(O)C(F)(F)F (stereo not drawn) [TCMDC-133832],-9.101
26,COc1ccc(Nc2nccc(N3CCC(NC(=O)C(C)c4ccc(Cl)cc4)C3)n2)cc1 (stereo not drawn) [TCMDC-133612],-10.01

row,Structure (SMILES),% Inhibition [%]
1,O=S(=O)(NC1CCC(CN2CCC(c3c[nH]c4ccccc34)CC2)CC1)c1ccc(Cl)c(Cl)c1 (stereo not drawn) [TCMDC-140164],18.4
2,COc1ccc(CNC(=O)NC2CCN(c3ccnc(Nc4ccc(F)cc4)n3)C2)cc1 (stereo not drawn) [TCMDC-133592],-44.87
3,CCOC(=O)c1ccc(N(CCCN(CCCN(c2ccc(C(=O)OCC)cc2)S(=O)(=O)c2ccc(C)cc2)CCc2ccc(O)cc2)S(=O)(=O)c2ccc(C)cc2)cc1 [TCMDC-137351],57.74
4,O=C(O)C(F)(F)F.OCC1CCN(Cc2cccc(-c3ccc(-c4nc5cc(C(F)(F)F)ccc5[nH]4)s3)c2)CC1 [TCMDC-133126],5.885
5,COc1cccc(CNC[C@@H](O)[C@H](Cc2ccccc2)NC(=O)c2cc(C3CCCC3)cc(N3CCCCS3(=O)=O)c2)c1 [TCMDC-134523],42.74
6,FC(F)(F)c1cccc(Nc2nc3ccccc3nc2Nc2cccc(C(F)(F)F)c2)c1 [TCMDC-124162],95.6
7,CN(C)CCCOc1ccc(CNCc2cccc(Oc3ccc(Cl)cc3)c2)cc1 [TCMDC-140101],61.18
8,Cc1noc(C)c1-c1cccc(CNCc2cccc(-c3ccc(-c4nc5cc(C(F)(F)F)ccc5[nH]4)s3)c2)c1.O=C(O)C(F)(F)F [TCMDC-133055],0.7472
9,CCOC(=O)NCCSC(C)(C)[C@H](NC(=O)[C@H](Cc1cc2ccccc2s1)[C@H](CC)N(O)C=O)C(=O)Nc1nccs1 [TCMDC-137792],7.703
10,COc1ccc(NC(=O)c2ccc(Br)c(C)c2)cc1N1CCN(CCCc2c[nH]c3ccccc23)CC1 [TCMDC-139036],49.59
11,O=C(/C=C/c1cc([N+](=O)[O-])ccc1Cl)N1CCC(CCN2CCC(c3c[nH]c4ccccc34)CC2)CC1 [TCMDC-139911],95.76
12,CCOc1cc(Br)c(C(C)NC(=O)c2cccc(OC)c2)cc1OCC (stereo not drawn) [TCMDC-123742],47.1
13,Cc1nc(-c2nc(N3CCC(C(N)=O)CC3)ncc2-c2ccsc2)sc1C [TCMDC-125362],25.42
14,Cc1ccc(-c2nc(N3CCN(C(=O)c4ccco4)CC3)c3ccccc3n2)cc1 [TCMDC-124779],-11.86
15,NC(N)=Nc1ccc(OCCCCCOc2ccc(N=C(N)N)cc2)cc1 [TCMDC-137482],39.96
16,Cc1nc(N)nc(N)c1C#CC1CCCC1 [TCMDC-137728],11.69
17,CC(=O)N1N=C(c2ccccc2)Sc2c1nc(-c1ccc(Cl)cc1)n2C(C)=O [TCMDC-125193],43.76
18,Cc1ccc(C2=NNC3(S2)C(=O)N(C)c2ccccc23)cc1 (stereo not drawn) [TCMDC-123863],24.25
19,NC(N)=Nc1ccc(NC(=O)Nc2ccc(N=C(N)N)cc2)cc1 [TCMDC-137208],-16.48
20,NC1CCN(Cc2ccc(-c3ccc(-c4nc5cc(F)ccc5[nH]4)cc3)cc2)C1 (stereo not drawn) [TCMDC-133872],102.5
21,O=C(Nc1cccc(F)c1)N(Cc1ccc(-c2cccc(CN3CCNCC3)c2)cc1)C1CCN(Cc2ccccc2)CC1 [TCMDC-139638],105.9
22,CN(C)c1nc(NCc2ccccc2)nc(N/N=C/c2cc([N+](=O)[O-])ccc2O)n1 [TCMDC-124126],65.13
23,CN1CCN(Cc2ccc(OCc3cccc(COc4ccc(CN5CCN(C)CC5)cc4I)c3)c(I)c2)CC1 [TCMDC-137239],60.02
24,Cc1cccc2[nH]c(-c3cccc(-c4ccc(NC(=O)Nc5ccc(F)c(F)c5F)cc4)c3)nc12 [TCMDC-133225],-8.037
25,CC(C)(C)c1ccc(NC(=O)c2ccc(CN3CCCN(Cc4cccc(O)c4)CC3)cc2)cc1 [TCMDC-136433],-12.56
